Several values for one entry are separate records, joined by “and”; a condition that tells them apart may be missing. Equal entries are not always repeated. More than one record can exist for a structure, and the calls need not agree. Activity calls are given as the source filed them. How the source made its calls: active means hit-call score of the fitted dose curve at least 0.9, where 1 is the maximum; inactive means score below 0.9.
How the values were obtained:
[1] = target: Bile acid receptor (Homo sapiens) (UniProt Q96RI1); assay: ATG_IR1_CIS: Attagene CIS-FACTORIAL HepG2 Assay for human Nuclear Receptor Subfamily 1 Group H Member 4 (NR1H4), IR1 submotif (AID 2282946); settings: IR1 reporter transcription, actives raise or lower the signal
Sequence of Bile acid receptor (Homo sapiens) (Q96RI1 whole entry, looked up): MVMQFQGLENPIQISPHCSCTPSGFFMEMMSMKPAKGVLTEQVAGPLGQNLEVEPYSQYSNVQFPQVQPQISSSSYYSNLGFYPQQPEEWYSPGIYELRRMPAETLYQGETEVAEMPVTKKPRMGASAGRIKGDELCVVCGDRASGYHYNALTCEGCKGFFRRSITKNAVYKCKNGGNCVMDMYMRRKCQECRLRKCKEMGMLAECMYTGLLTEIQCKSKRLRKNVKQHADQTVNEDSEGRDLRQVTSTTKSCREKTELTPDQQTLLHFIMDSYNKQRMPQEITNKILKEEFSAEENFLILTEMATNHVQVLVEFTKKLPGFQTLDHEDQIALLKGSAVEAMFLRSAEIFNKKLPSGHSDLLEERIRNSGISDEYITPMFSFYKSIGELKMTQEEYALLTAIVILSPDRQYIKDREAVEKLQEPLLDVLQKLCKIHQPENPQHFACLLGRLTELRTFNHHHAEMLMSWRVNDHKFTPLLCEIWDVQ
How it was run: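 Readout: reporter transcript levels by RT-PCR with fluorescent capillary electrophoresis, from HepG2 cells transiently transfected with multiplexed cis-regulated reporters and dosed 24 h. Gain- or loss-of-signal fitted versus DMSO negative control.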

[2] = ATG_GRE_CIS: Attagene CIS-FACTORIAL HepG2 Assay for human Glucocorticoid Response Elements (GRE) (AID 2282947); settings: HepG2 GRE cis-reporter, Attagene multiplex mRNA; actives raise or lower the signal
How it was run: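 HepG2, transient cis-reporter transfection, 24 h. Reporter mRNA: RT-PCR then CE, fluorescence. Fit both directions vs DMSO.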

[3] = ATG_ISRE_CIS: Attagene CIS-FACTORIAL HepG2 Assay for human Interferon Regulatory Factor 1 (IRF1) binding to an Interferon-Stimulated Response Element (ISRE) (AID 2282948); settings: HepG2 ISRE cis-reporter (Attagene), mRNA transcription readout; actives raise or lower the signal
How it was run: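 Read-out: fluorescent RT-PCR products resolved by capillary electrophoresis, reporting endogenous transcription factor activity via ISRE-driven reporter mRNA in transfected HepG2 cells dosed for 24 h; gain or loss fitted relative to DMSO.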

[4] = ATG_M_32_CIS: Attagene CIS-FACTORIAL HepG2 Assay for M32 Transcription Factor (Internal Marker) (AID 2282949); settings: HepG2 Attagene cis-factorial M32 reporter, mRNA; actives raise or lower the signal;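 further: background control marker of the multiplexed CIS panel rather than a real target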
How it was run: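 Using DMSO as baseline, bidirectional curve fits were applied to reporter mRNA signals. These came from transiently transfected HepG2 cells exposed for 24 h, with RNA analysed by RT-PCR, FAM primer extension, HpaI digestion and CE.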

[5] = ATG_M_06_CIS: Attagene CIS-FACTORIAL HepG2 Assay for M06 Transcription Factor (Internal Marker) (AID 2282950); settings: HepG2 Attagene CIS-FACTORIAL M06 internal marker reporter; actives raise or lower the signal
How it was run: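 HepG2 liver cells, 24 h exposure. Reporter transcripts from transfected cis-element constructs quantified by RT-PCR/capillary electrophoresis fluorescence. Bidirectional curve fit against DMSO.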

[6] = target: Hypoxia-inducible factor 1-alpha (Homo sapiens) (UniProt Q16665); assay: ATG_HIF1a_CIS: Attagene CIS-FACTORIAL HepG2 Assay for human Hypoxia Inducible Factor 1 (HIF1A) (AID 2282951); settings: HepG2 Attagene cis-factorial HIF1a reporter transcription; actives raise or lower the signal
Sequence of Hypoxia-inducible factor 1-alpha (Homo sapiens) (Q16665 whole entry, looked up): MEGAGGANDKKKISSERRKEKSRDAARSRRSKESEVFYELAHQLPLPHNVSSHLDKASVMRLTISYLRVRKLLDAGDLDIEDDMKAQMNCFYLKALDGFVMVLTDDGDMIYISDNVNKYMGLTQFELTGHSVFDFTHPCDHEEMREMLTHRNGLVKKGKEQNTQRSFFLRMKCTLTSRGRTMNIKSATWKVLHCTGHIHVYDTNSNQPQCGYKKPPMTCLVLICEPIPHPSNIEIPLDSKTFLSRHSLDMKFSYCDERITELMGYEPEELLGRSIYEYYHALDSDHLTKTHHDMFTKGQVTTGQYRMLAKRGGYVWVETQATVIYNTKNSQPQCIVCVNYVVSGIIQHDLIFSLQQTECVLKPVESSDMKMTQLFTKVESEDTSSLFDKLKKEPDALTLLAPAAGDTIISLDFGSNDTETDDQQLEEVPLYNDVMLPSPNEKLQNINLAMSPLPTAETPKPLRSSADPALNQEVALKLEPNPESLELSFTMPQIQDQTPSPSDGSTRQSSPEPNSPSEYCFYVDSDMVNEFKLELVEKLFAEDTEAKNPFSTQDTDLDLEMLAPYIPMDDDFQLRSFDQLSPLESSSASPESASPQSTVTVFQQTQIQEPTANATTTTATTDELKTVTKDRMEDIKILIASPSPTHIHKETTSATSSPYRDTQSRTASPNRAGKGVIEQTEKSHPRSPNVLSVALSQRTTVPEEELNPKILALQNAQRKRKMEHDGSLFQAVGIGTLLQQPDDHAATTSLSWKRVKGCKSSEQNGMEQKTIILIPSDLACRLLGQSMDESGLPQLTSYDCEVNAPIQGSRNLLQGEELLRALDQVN
How it was run: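 In this multiplexed cell assay, HepG2 cells bearing transfected cis reporters are dosed for 24 h and reporter mRNA is read by RT-PCR plus capillary electrophoresis; signal increases and decreases are both scored against DMSO.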

[7] = target: Hepatocyte nuclear factor 6 (Homo sapiens) (UniProt Q9UBC0); assay: ATG_HNF6_CIS: Attagene CIS-FACTORIAL HepG2 Assay for human Hepatocyte Nuclear Factor 6 (HNF6) (AID 2282952); settings: HepG2 Attagene cis-factorial HNF6 reporter transcription; actives raise or lower the signal
Sequence of Hepatocyte nuclear factor 6 (Homo sapiens) (Q9UBC0 whole entry, looked up, the tested form may be a part): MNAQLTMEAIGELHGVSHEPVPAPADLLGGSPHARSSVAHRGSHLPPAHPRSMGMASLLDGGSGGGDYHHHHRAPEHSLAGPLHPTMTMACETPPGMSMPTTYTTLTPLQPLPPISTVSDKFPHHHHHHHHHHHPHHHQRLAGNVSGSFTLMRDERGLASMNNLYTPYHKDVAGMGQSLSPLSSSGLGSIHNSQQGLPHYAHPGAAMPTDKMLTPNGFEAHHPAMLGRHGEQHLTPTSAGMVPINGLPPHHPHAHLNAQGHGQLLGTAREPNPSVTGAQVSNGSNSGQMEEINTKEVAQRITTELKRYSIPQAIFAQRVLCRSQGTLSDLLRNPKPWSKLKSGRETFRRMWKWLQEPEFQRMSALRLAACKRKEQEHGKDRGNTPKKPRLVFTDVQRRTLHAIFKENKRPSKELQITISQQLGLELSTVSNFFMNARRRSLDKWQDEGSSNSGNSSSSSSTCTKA
How it was run: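 First, HepG2 cells were transfected with the multiplexed cis reporter library and dosed with chemical for 24 h. Next, RNA was reverse-transcribed, PCR-amplified and fluorescently labelled. Finally, HpaI-digested fragments were read by capillary electrophoresis.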

[8] = target: Heat shock factor protein 1 (Homo sapiens) (UniProt Q00613); assay: ATG_HSE_CIS: Attagene CIS-FACTORIAL HepG2 Assay for human Heat Shock Transcription Factor 1 (HSE) (AID 2282953); settings: HepG2 HSE cis-reporter, Attagene RNA transcription; actives raise or lower the signal
Sequence of Heat shock factor protein 1 (Homo sapiens) (Q00613 whole entry, looked up, the tested form may be a part): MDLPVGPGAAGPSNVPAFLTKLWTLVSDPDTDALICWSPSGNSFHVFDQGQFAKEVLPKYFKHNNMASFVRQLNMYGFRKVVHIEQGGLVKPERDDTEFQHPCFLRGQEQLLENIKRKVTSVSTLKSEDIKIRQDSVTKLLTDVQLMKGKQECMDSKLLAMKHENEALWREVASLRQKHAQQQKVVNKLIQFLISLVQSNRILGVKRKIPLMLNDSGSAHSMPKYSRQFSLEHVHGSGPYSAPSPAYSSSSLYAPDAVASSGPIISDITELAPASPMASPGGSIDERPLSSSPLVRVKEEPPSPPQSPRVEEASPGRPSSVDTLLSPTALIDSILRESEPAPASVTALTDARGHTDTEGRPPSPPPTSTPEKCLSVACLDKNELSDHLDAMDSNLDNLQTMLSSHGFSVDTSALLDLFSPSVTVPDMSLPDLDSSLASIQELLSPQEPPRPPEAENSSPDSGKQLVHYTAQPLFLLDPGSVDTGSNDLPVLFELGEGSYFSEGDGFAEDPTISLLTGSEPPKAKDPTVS
How it was run: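 Endogenous transcription factor activity captured via cis-promoter reporter units transfected into HepG2; treatment lasted 24 h. Fluorescence intensity of reporter fragments analysed with bidirectional curve fitting, DMSO baseline.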

[9] = ATG_MRE_CIS: Attagene CIS-FACTORIAL HepG2 Assay for human Metal Responsive Element (MRE) (AID 2282954); settings: HepG2 MRE cis-reporter transcription, Attagene multiplex; actives raise or lower the signal
How it was run: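 Readout: capillary electrophoresis of 6-FAM-labelled, HpaI-digested RT-PCR reporter products. System: HepG2 cells carrying transient multiplexed cis reporters, dosed 24 h. Analysis: bidirectional fit, DMSO baseline.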

[10] = ATG_PBREM_CIS: Attagene CIS-FACTORIAL HepG2 Assay for human Phenobarbital-responsive Enhancer Module (PBREM) (AID 2282955); settings: HepG2 PBREM cis-reporter, Attagene multiplexed transcription; actives raise or lower the signal
How it was run: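 After a 24 h incubation with test chemical, transfected HepG2 cells yield total RNA; reporter-specific RT-PCR products are fluorescently labelled, HpaI-digested and resolved by capillary electrophoresis against ROX size standards.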

[11] = target: Paired box protein Pax-6 (Homo sapiens) (UniProt P26367); assay: ATG_Pax6_CIS: Attagene CIS-FACTORIAL HepG2 Assay for human Paired Box 6 (PAX6) (AID 2282956); settings: HepG2 CIS-FACTORIAL PAX6 reporter transcription, RNA readout; actives raise or lower the signal
Sequence of Paired box protein Pax-6 (Homo sapiens) (P26367 whole entry, looked up): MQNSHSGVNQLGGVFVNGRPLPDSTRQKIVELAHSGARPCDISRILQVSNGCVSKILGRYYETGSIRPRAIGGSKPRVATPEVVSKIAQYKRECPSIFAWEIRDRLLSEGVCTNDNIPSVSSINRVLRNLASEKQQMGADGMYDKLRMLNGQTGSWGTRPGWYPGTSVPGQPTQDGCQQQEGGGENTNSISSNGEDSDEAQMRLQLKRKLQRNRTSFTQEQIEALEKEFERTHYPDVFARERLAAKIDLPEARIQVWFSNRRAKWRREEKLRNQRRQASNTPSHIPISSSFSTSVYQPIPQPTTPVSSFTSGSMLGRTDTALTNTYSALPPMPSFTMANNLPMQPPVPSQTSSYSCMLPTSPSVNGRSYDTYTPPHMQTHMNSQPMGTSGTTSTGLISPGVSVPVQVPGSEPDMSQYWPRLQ
How it was run: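 Readout: reporter transcript fluorescence after RT-PCR and capillary electrophoresis. Cells: HepG2, transiently transfected with cis-regulated MRTUs. Exposure 24 h. Gain or loss of signal fitted bidirectionally relative to DMSO.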

[12] = ATG_PXRE_CIS: Attagene CIS-FACTORIAL HepG2 Assay for human Pregnane X Receptor Element (PXRE) (AID 2282957); settings: HepG2 Attagene CIS-FACTORIAL PXRE reporter, mRNA; actives raise or lower the signal
How it was run: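 After a 24 h chemical incubation, total RNA from transfected HepG2 cells was reverse-transcribed and reporter cDNA amplified, FAM-labeled, HpaI-digested and sized by capillary electrophoresis. DMSO served as baseline for bidirectional curve fitting.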

[13] = ATG_PPRE_CIS: Attagene CIS-FACTORIAL HepG2 Assay for human Peroxisome Proliferator-activated Response Element (PPRE) (AID 2282958); settings: HepG2 PPRE cis-element reporter, Attagene transcription factor profiling; actives raise or lower the signal
How it was run: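 Multiplexed reporter transcription units under cis-regulatory promoters were transfected into HepG2 cells to capture endogenous factor activity. A 24 h incubation preceded RNA isolation and fluorescent RT-PCR fragment analysis.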

[14] = ATG_RORE_CIS: Attagene CIS-FACTORIAL HepG2 Assay for human RAR-related Orphan Receptor Element (RORE) (AID 2282959); settings: HepG2 Attagene cis-factorial RORE reporter, mRNA; actives raise or lower the signal
How it was run: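 Fluorescence intensity of reporter-specific cDNA fragments, separated by capillary electrophoresis, gives the signal. Source: HepG2 liver cells transiently transfected with cis-element reporters and exposed 24 h; DMSO-normalized bidirectional fit.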

[15] = ATG_Sox_CIS: Attagene CIS-FACTORIAL HepG2 Assay for human SRY-box transcription factor (SOX) (AID 2282960); settings: HepG2 Attagene cis-factorial SOX reporter, mRNA; actives raise or lower the signal
How it was run: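 After 24 h of chemical treatment, transfected HepG2 reporter cells are lysed for total RNA. Transcript levels come from RT-PCR with labelled primer extension and capillary electrophoresis, analysed bidirectionally versus DMSO.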

[16] = ATG_SREBP_CIS: Attagene CIS-FACTORIAL HepG2 Assay for human Sterol Regulatory Element Binding (SREBP) (AID 2282962); settings: HepG2 Attagene cis-factorial SREBP reporter, mRNA; actives raise or lower the signal
How it was run: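 Readout: fluorescent reporter-transcript peaks resolved by capillary electrophoresis after RT-PCR. Cells were human HepG2 carrying transfected cis-promoter reporter constructs, dosed for 24 h. Gain or loss of signal was fitted against DMSO controls.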

[17] = target: Signal transducer and activator of transcription 3 (Homo sapiens) (UniProt P40763); assay: ATG_STAT3_CIS: Attagene CIS-FACTORIAL HepG2 Assay for human Signal Transducer and Activator of Transcription 3 (STAT3) (AID 2282963); settings: HepG2, Attagene cis-factorial STAT3 reporter transcription; actives raise or lower the signal
Sequence of Signal transducer and activator of transcription 3 (Homo sapiens) (P40763 whole entry, looked up): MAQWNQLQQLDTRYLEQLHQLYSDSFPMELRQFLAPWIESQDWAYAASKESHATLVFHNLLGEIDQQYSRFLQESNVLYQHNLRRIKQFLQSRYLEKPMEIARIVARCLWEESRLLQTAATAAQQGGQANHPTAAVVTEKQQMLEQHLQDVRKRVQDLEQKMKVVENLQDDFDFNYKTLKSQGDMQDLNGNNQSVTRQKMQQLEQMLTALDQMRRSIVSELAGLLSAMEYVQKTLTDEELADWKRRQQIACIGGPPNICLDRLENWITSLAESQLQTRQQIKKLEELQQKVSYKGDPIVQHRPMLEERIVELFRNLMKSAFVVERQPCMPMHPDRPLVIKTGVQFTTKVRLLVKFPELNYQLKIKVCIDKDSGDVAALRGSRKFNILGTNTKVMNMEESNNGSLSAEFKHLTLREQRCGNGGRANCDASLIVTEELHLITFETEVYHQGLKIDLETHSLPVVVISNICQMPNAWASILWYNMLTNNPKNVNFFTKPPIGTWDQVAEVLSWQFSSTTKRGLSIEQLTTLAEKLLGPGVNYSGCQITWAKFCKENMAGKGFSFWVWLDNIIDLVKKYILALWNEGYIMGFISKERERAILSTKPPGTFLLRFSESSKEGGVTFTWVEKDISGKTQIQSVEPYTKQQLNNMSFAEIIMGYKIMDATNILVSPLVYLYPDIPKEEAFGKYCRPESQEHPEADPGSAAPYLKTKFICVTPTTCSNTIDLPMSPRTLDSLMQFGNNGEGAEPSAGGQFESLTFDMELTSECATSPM
How it was run: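 Uses human liver HepG2 transiently carrying cis-regulated reporter transcription units. Following 24 h dosing, reporter mRNA induction was detected by RT-PCR and capillary electrophoresis, analysed bidirectionally versus DMSO.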

[18] = ATG_TA_CIS: Attagene CIS-FACTORIAL HepG2 Assay for human TA Basal Promoter (AID 2282964); settings: HepG2 Attagene CIS-factorial TA basal promoter reporter; actives raise or lower the signal
How it was run: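 Fluorescence from labelled RT-PCR reporter fragments, separated by capillary electrophoresis, gives the signal. Cells: HepG2 transiently carrying multiple reporter units, 24 h chemical dosing. Gain or loss relative to DMSO.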

[19] = ATG_TCF_b_cat_CIS: Attagene CIS-FACTORIAL HepG2 Assay for human T-Cell-Factor with beta-catenin (TCF/b-cat) (AID 2282965); settings: HepG2 TCF/beta-catenin cis-reporter transcription, actives raise or lower the signal
How it was run: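 Using capillary electrophoresis as the read-out, labelled reporter cDNA fragments from transiently transfected HepG2 were sized and quantified. Exposure lasted 24 hours; activity in either direction was referenced to DMSO.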

[20] = target: Transcription factor Sp1 (Homo sapiens) (UniProt P08047); assay: ATG_Sp1_CIS: Attagene CIS-FACTORIAL HepG2 Assay for human Specificity Protein 1 (Sp1) (AID 2282961); settings: HepG2 Sp1 cis-reporter transcription, actives raise or lower the signal
Sequence of Transcription factor Sp1 (Homo sapiens) (P08047 whole entry, looked up): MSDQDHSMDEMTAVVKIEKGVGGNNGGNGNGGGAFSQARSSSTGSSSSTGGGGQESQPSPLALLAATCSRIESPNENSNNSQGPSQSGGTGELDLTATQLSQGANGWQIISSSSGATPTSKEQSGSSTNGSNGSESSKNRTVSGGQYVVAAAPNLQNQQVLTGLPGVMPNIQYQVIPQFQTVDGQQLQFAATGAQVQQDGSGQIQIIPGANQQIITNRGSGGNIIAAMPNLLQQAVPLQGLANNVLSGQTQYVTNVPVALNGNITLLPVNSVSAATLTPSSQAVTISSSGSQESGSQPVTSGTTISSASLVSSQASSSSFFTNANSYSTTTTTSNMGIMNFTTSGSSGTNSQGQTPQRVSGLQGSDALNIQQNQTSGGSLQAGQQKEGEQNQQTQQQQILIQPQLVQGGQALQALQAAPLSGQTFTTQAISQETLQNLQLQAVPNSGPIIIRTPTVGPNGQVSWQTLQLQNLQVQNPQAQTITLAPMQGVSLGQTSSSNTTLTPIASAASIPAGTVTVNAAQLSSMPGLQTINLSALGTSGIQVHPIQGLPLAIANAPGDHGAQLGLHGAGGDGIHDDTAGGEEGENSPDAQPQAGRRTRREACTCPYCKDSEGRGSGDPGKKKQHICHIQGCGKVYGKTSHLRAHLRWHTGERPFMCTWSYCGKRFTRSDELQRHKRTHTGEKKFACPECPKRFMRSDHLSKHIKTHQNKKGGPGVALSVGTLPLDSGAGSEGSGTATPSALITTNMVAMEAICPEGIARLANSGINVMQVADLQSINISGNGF
How it was run: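 Sp1-driven reporter mRNA, read as capillary electrophoresis fluorescence after RT-PCR, in transiently transfected HepG2 cells dosed for 24 h; signal change in either direction relative to DMSO.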

Measured: AC50

O=C(Nc1ccc(Cl)cc1)Nc1ccc(Cl)c(Cl)c1
active: [3] 5.89 µM | [12] 2.12 µM | [14] 4.17 µM
not listed: [20]
inactive: all other assays above

COc1cc(C(=O)NC2CCN(C)CC2)ccc1Nc1ncc2c(n1)N(C1CCCC1)CC(F)(F)C(=O)N2C
active: [2] 0.872 µM | [3] 4.8 µM | [9] 2.37 µM | [11] 3.75 µM | [12] 1.01 µM | [14] 3.55 µM | [16] 1.56 µM | [19] 4.26 µM
not listed: [20]
inactive: all other assays above

Cc1cc2c(cc1C(F)(F)F)N(C(=O)Nc1ccc(Oc3cccnc3C)nc1)CC2
inactive: all assays above

CC/C(=C(/CC)c1ccc(O)cc1)c1ccc(O)cc1
inactive: [1] | [2] | [3] | [4] | [5] | [6] | [7] | [8] | [9] | [11] | [15] | [20] | [16] | [17] | [18] | [19]
active: [1] 15.4 µM and 2.2 µM | [3] 11.1 µM | [8] 20 µM and 18.7 µM and 20.2 µM | [9] 15.2 µM [middle of 4 runs] | [11] 14.9 µM and 5.16 µM | [15] 11.1 µM | [20] 18.2 µM | [19] 11.1 µM and 16.2 µM and 5.89 µM

CCN(Cc1cccnc1)C(=O)c1cccc(Cl)c1[C@]1(C)C(=O)N(Cc2ccc(OC)cc2OC)c2ccc(Cl)cc21
active: [3] 7.7 µM | [8] 40.4 µM | [9] 7.17 µM | [10] 1.47 µM | [11] 3.83 µM | [12] 0.143 µM | [14] 2.74 µM | [16] 3.23 µM | [18] 4.5 µM | [19] 5.44 µM
inactive: [1] | [2] | [4] | [5] | [6] | [7] | [13] | [15] | [17]
